Screens: PubChem, National Center for Advancing Translational Sciences (NCATS)
HepG2 viability: HepG2 cytotoxicity, counter-screen for TGF-b inhibitors; HepG2 CAGA-GFP viability, ATP luminescence, 18 h; Potency, µM (titrated, usually from 46.1 µM), for inactives: at the top dose activity change, negative = cytotoxicity, most hits filed as cytotoxic; 410,000 compounds, 0.76% hits; AID 588856
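HepG2 CAGA-GFP cells (1000/well, DMEM with 1% FBS) received compound, then TGF-beta at 500 pg/mL final, and were incubated 18 hours at 37 degrees C. Viability was read by CellTiter-Glo luminescence. Media-only wells were set as complete cell-killing and DMSO as no toxicity.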
TDP1 cell CPT: growth inhibition of DT40 Tdp1-/-;hTDP1 cells with camptothecin (screen for TDP1 inhibitors); chicken DT40 Tdp1-/-;hTDP1 cells + 20 nM CPT, ATP luminescence, 48 h; Potency, µM (doses to about 46.2 µM), without a hit: at the top dose activity change, negative = growth inhibition, most hits filed as inhibitors; 420,000 compounds, 12% hits; AID 686979; further: on the % scale 0 is the no-effect control and ±100 the full control effect; nearly all actives have a fitted effect of over 55% in size
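Chicken DT40 Tdp1-/- cells complemented with human TDP1, 400 cells/well, exposed to compounds plus 20 nM camptothecin for at least 48 h at 37 C; viability read as ATP content by CellTiter-Glo luminescence.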
TDP1 cell noCPT: qHTS for Inhibitors of human tyrosyl-DNA phosphodiesterase 1 (TDP1): qHTS in cells in absence of CPT; Potency, µM (top dose mostly 46.2 µM), for inactives: top-dose activity change, negative = growth inhibition, most hits filed as inhibitors; DT40 Tdp1-/- hTDP1 cells, no CPT, ATP luminescence, 48 h; 420,000 compounds, 15% hits; AID 686978, 2013; further: on the % scale 0 is the no-effect control and ±100 the full control effect; nearly all actives have a fitted effect of over 55% in size
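Cells were dispensed at 400 per well, compounds added by pin tool, plates incubated ≥48 hr at 37 °C, then CellTiter-Glo added for 30 min at room temperature before luminescence reading. Line: DT40 Tdp1-/- complemented with hTDP1; camptothecin omitted.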
TGFb SMAD3 inh: blocks TGF-b signaling; HepG2 CAGA-GFP TGF-b/SMAD3 reporter, GFP fluorescence, 18 h; TGF-beta stimulated, 500 pg/mL final; Potency, µM (series often up to 46.1 µM), without a hit: at the highest dose activity, negative = inhibition, usual class: inhibitors; 410,000 compounds, 1.2% hits; further: on the % scale 0 is the no-effect control and ±100 the full control effect; nearly all actives have a fitted effect of over 65% in size
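Inhibition of TGF-beta-driven CAGA-GFP reporter expression in HEPG2 cells is measured by cellular GFP fluorescence after 18 h stimulation with 500 pg/mL recombinant TGF-beta in 1% FBS medium at 37 degrees C.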
HT1080-NT tox: kills 2HG-producing HT-1080-NT fibrosarcoma cells | 360,000 compounds, 1.6% hits | Potency, µM (series often up to 46.1 µM), for the others: at the highest dose activity, negative = less viability, most hits filed as cytotoxic | HT-1080-NT fibrosarcoma viability, CellTiter-Glo ATP luminescence, 48 h;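 further: NT is the 2HG producing partner of a matched IDH1 knockdown line; 0% = DMSO-treated cells and -100% = media-only wells without cells; nearly all actives have a fitted effect of over 55% in size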
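Fibrosarcoma NT cells, 750 per well in 5% FBS RPMI, were exposed to compound for 48 hours. Viability: CellTiter-Glo luminescence.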
HT1080 IDH1KD tx: HT-1080 IDH1 knockdown cell toxicity (counter line); HT-1080 IDH1 knockdown viability, ATP luminescence, 48 h; Potency, µM (titrated, usually from 46.1 µM), for the others: top-dose activity, negative = toxicity, actives largely listed as cytotoxic; 360,000 compounds, 2% hits; AID 686971;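 further: 0% = DMSO wells and -100% = cell-free medium wells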
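Assay cells: HT-1080 with IDH1 knockdown, 750 per well, RPMI/5% FBS. Exposure: 48 h at 37 °C following 2 h pre-incubation. Read: CellTiter-Glo luminescence; fitted concentration-response, curve class assigned.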
* marks the source's active call; other numbers are inactive results; ? = inconclusive; nt = no result given; [ ] = another dose, or the depositor's remark. Compounds with a hit are over-represented: about 17% of the library has one in this group of screens. The call rests on the fitted dose curve; in most records, active means well fitted curve in the direction sought with a large enough effect; inconclusive means small, poorly fitted or top-dose-only effect, or another doubt; inactive means no such curve, though single readings can be large; an effect the other way counts as inactive or inconclusive. Potency means the concentration at half of the fitted maximal effect.

SMILES	HepG2 viability	TDP1 cell CPT	TDP1 cell noCPT	TGFb SMAD3 inh	HT1080-NT tox	HT1080 IDH1KD tx
COc1ccc(NC(=O)CN(c2cc(C)cc(C)c2)S(=O)(=O)c2c(C)noc2C)cc1Cl	-43%	?	23µM*	-59%	nt	nt
CC(CCN1C(Nc2ccccc2)=NC[C@@H]1Cc1ccccc1)c1ccccc1 (stereo partly specified)	-19%	?	18µM*	-1%	-1%	-13%
CN(C)c1ncc2nc(-c3ccccc3)c(=O)n(-c3ccccc3)c2n1	nt	6%	9%	nt	nt	nt
COCC(C)n1c(C)cc(C(=O)COC(=O)c2n[nH]c3ccccc23)c1C (stereo unspecified)	1%	?	26µM*	23%	-1%	-1%
Cc1ccc(-n2nc(C)c3c(-c4cccs4)c(C#N)c(N)nc32)cc1	-17%	?	23µM*	0%	-15%	-7%
O=C(c1ccc2c(=O)n(CCc3ccccc3)c(=O)[nH]c2c1)N1CCN(c2ccc(Cl)cc2)CC1	-20%	16µM*	18µM*	4.5µM*	nt	nt
Cc1ccc(S(=O)(=O)N2C(=O)[C@@H]3Cc4ccccc4CN3C2=O)cc1	6%	?	?	43%	?	?
COc1ccc(OC(=O)N2CCOCC2)cc1	-2%	0%	-2%	19%	1%	3%
COc1ccc(N2C(=S)N(C(=O)c3ccccc3)C(=Nc3ccccc3)C2=Nc2ccccc2)cc1	-31%	?	18µM*	-2%	?	?
NCCNc1cc(N2CCCC2)ccc1[N+](=O)[O-]	-6%	23µM*	?	-17%	0%	-4%
Cc1ccccc1-n1nc(CO)c(C(=O)NCc2cccnc2)n1	3%	-10%	-2%	0%	nt	nt
Cc1ccc2c(c1)S(=O)(=O)N(C)C(c1ccccc1)=C2	1%	18µM*	?	4%	2%	10%
O=C(c1ccccc1)N1N=C(C(F)(F)F)CC1(O)c1ccccc1O (stereo unspecified)	7.1µM*	-7%	?	8.9µM*	-11%	-18%
O=C(Oc1ccccc1)N1CCCC1	-11%	5%	0%	-16%	-2%	-1%
COc1ccc(CN(C(=O)CSc2nnc(-c3ccccc3C)o2)c2ccc(F)cc2)cc1	-92%	?	23µM*	?	?	?
COc1ccc(-n2cc(C(=O)N(C)c3cc(C)ccc3OC)c3ccccc3c2=O)cc1	-35%	?	21µM*	?	nt	nt
CCn1c(SCC(=O)N2CCCCC2)nc2c([nH]c3ccccc32)c1=O	-5%	1%	-26%	20%	-1%	-17%
CCCCCNC(=O)C(c1ccnc2ccccc12)n1c(=O)c(-c2cc3ccccc3[nH]2)nc2ccccc21 (stereo unspecified)	nt	?	?	nt	-26%	-22%
Cc1cnc2ccccc2c1/C=C/c1ccc(N(C)C)cc1	-28%	?	?	-28%	nt	nt
COC(=O)c1ccccc1NC(=O)c1cc2sccc2n1C	3%	-3%	-15%	-1%	-4%	2%
OC(c1ccccc1)(c1nc(-c2ccccc2)cs1)C(F)(F)F (stereo unspecified)	-109%	18µM*	21µM*	?	21µM*	?
Cc1cc2oc(=O)cc(C)c2c2occ(-c3ccc(Cl)cc3)c12	2%	30%	9%	2%	nt	nt
CCC(CC)C(=O)Nc1nc2c(s1)CC(C)CC2 (stereo unspecified)	-14%	16µM*	18µM*	-28%	nt	nt
CCN1CCCC1CNC(=O)c1ccc2c(=O)n(CCOC)c(=O)[nH]c2c1 (stereo unspecified)	-5%	13%	-10%	-2%	5%	-1%
Brc1ccc2nc(-c3ccncc3)c(NC3CCCC3)n2c1	-22%	?	-27%	-17%	-7%	0%
SMILES	HepG2 viability	TDP1 cell CPT	TDP1 cell noCPT	TGFb SMAD3 inh	HT1080-NT tox	HT1080 IDH1KD tx
COc1ccccc1C(=O)Nc1cc(C)ccc1NC(=O)c1ccco1	-22%	-5%	?	-17%	-4%	-1%
CCC(=O)N1CCc2cc(Br)cc(S(=O)(=O)N3CCCC(C(=O)Nc4ccc(OC)c(Cl)c4)C3)c21 (stereo unspecified)	-39%	-15%	?	-1%	nt	nt
CCNC(=S)NNC(=O)c1cc(-c2ccccc2C)nc2ccccc12	-15%	-11%	-29%	-9%	?	?
Cc1cc(F)ccc1S(=O)(=O)N1CCCOC1CNC(=O)C(=O)NC1CCCCC1 (stereo unspecified)	0%	-11%	-13%	0%	-3%	-2%
COc1ccccc1CNC(=O)CSc1cc(=O)n(C)c2ccccc12	6%	?	?	-5%	13%	17%
Cc1ccc(C)c(S(=O)(=O)N2CCCCC2CCNC(=O)C(=O)NCc2ccco2)c1 (stereo unspecified)	7%	16µM*	8.2µM*	?	-17%	?
CCOc1cc(C)nc(NCc2ccccc2)n1	-56%	23µM*	21µM*	?	-29%	?
COc1cc(SC)ccc1C(=O)Nc1cccc(S(=O)(=O)NC2=NCCCCC2)c1	0%	21µM*	?	?	-13%	-5%
CCCc1ccc(C(C)NC(=O)c2cnccn2)cc1 (stereo unspecified)	-3%	?	23µM*	?	4%	-2%
CC(C)[C@H](NC(=O)Nc1cccc(C(F)(F)F)c1)C(=O)O	1%	21%	-1%	6%	14%	8%
COc1ccccc1CCCNC(=O)C1CCC(=O)N(CCCN2CCCC2=O)C1 (stereo unspecified)	0%	3%	33%	0%	15%	10%
Clc1ccc(-c2cc3nc(NCc4cccc(Cl)c4)ccn3n2)cc1	-33%	?	26µM*	?	-15%	-22%
Cc1nc(CS(=O)c2ccc(Cl)cc2)cc(NCc2ccc(Cl)cc2Cl)n1 (stereo unspecified)	5%	15µM*	21µM*	?	?	?
